Cruzain inh Det = inhibitors of Trypanosoma cruzi cruzain with detergent | P25779 | purified cruzain, Z-FR-AMC fluorescence, 0.01% Triton | Potency, µM, without a hit: max response, negative = inhibition, most hits filed as inhibitors | 200,000 tested, 0.43% active;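 also: plate controls were neutral wells for no effect and buffer without enzyme for full effect; nearly all actives have a fitted effect of over 40% in size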
Target sequence (P25779 123-467 limits assumed): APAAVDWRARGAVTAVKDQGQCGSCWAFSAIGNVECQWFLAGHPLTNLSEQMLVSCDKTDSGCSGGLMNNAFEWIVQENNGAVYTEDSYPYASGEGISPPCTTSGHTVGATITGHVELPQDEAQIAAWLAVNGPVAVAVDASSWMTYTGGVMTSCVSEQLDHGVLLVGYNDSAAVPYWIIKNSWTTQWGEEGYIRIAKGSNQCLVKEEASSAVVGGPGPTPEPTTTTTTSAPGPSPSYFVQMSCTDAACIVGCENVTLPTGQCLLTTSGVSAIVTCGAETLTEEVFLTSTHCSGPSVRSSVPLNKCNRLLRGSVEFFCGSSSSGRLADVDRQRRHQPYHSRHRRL
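Detergent-containing run (0.01% Triton X-100) in acetate buffer pH 5.5 with 5 mM DTT: enzyme at 1.5 nM final, 15 min compound preincubation at room temperature, then 2 uM Z-FR-AMC substrate. Activity taken as 60 s fluorescence increase at 360/450 nm.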
Cruzain noTriton = cruzain (T. cruzi) inhibition without detergent. P25779. 200,000 tested, 2.3% active. purified cruzain, Z-FR-AMC fluorescence, no detergent. Potency, µM, without a hit: max response, negative = inhibition, hits mostly inhibitors;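 also: plate controls were enzyme without inhibitor for no effect and buffer without enzyme for full effect; nearly all actives have a fitted effect of over 40% in size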
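Detergent-free condition (0.00005% Triton X-100) in acetate buffer pH 5.5 with DTT. 1.5 nM enzyme and compound were pre-mixed 15 min, then 2 uM Z-FR-AMC substrate added; reaction progress from fluorescence change between first and third reads (60 s).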
NS1 inh = inhibitors of influenza NS1 protein function; Potency, µM (top dose mostly 46.1 µM), for inactives: at the top dose activity, positive = more growth; 270,000 tested, 0.4% active; calls by dose curve; also: actives are rising curves; nearly all actives have a fitted effect of over 50% in size
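In this qHTS, NS1 from influenza A is expressed in budding yeast, where it slows growth. Cells are switched from glucose to 2% galactose medium (pH 6.0, -URA), treated with compound, and growth recovery is read at OD600.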
Starred values were filed as active, the others as inactive; ? = inconclusive; / = no result given; ! = not active in a repeat. The sample as a whole holds a higher share of hits than the screen did. Unless noted, calls follow the shape of the dose curve; as a rule, active = well fitted curve in the direction sought with a large enough effect; inconclusive = small, poorly fitted or top-dose-only effect, or another doubt; inactive = no such curve, though single readings can be large; an effect the other way counts as inactive or inconclusive. Potency is read from the fitted curve at half-maximal effect.

SMILES | Cruzain inh Det | Cruzain noTriton | NS1 inh
COc1cc(/C=N/Nc2cccc(C)c2)ccc1OC(=O)c1ccco1 | -2% | 16µM* | -4%
CCOC(=O)CCc1c(C)c2ccc3c(c2oc1=O)CN(CCCO)CO3 | / | / | 9%
CN1CCN(c2nc(-c3cccc(NS(C)(=O)=O)c3)nc3ccccc23)CC1 | 0% | 7% | /
O=C1C2C3C=CC(CC3)C2C(=O)N1/N=C/c1c(O)ccc2ccccc12 (stereo not given) | / | / | 6%
O=C(OCc1ccc(Br)cc1)c1cccnc1Cl | / | / | -8%
O=C(COC(=O)CCc1c[nH]c2ccccc12)NCc1ccccc1 | -2% | 2% | -7%
Oc1nc(Nc2cccc(Cl)c2)sc1/C=C1\C=Nc2ccccc21 | -3% | ? | 4%
Cc1cc(C)n2c(SCC(=O)Nc3ccccc3)nnc2n1 | 0% | 10% | 5%
c1nc(NCC2CCCO2)c2[nH]cnc2n1 (stereo not given) | / | / | 5%
CC(=O)c1c(N2CCCC2)[nH]c(-c2ccccc2)nc1=S | 3% | -6% | ?
O=C(Nc1ccc(-c2cn3ccccc3n2)cc1)c1ccc(Cl)cc1 | -3% | 13µM* | 9%
CN(CC(=O)NCCN1CCCCCC1)S(=O)(=O)c1cccc2nsnc12 | -6% | -4% | -1%
CCOC(=O)Cn1cc(/C=N/NC(=O)c2cc3ccccc3o2)c2ccccc21 | / | / | -10%
COc1ccc(C2NC(=O)c3sc(=S)n(-c4ccccc4)c3N2)cc1 (stereo not given) | 0% | 25µM* | 0%
Cc1ccc(-c2nnc(Nc3ccccc3)c3ccccc23)cc1S(=O)(=O)NCc1nc2ccccc2[nH]1 | -6% | ? | /
C=CCn1c(SCC(=O)NC(=O)NCCC)nnc1C1CCCCC1 | 3% | 8% | 4%
COc1ccc(-c2cc(C(=O)Oc3cccc(C)c3)c3cc(C)ccc3n2)cc1 | -3% | 1% | /
CCOC(=O)c1ccc(S(=O)(=O)N2CC(=O)Nc3ccccc32)cc1 | / | / | -2%
O=C(COC(=O)c1n[nH]c2ccccc12)Nc1ccc([N+](=O)[O-])cc1 | -6% | 10µM* | ?
Cc1ccc(N2C(=O)CC(Sc3nc(C)cc(C)n3)C2=O)cc1 (stereo not given) | / | / | 16%
Cc1ccc(-n2c(O)c(C=NCCN(C)C)c(=O)[nH]c2=O)cc1 | -1% | -7% | 6%
CCOC(=O)c1cnn(-c2nc(SC)nc3sc4c(c23)CCC4)c1N | 1% | 7.9µM* | 11%
CCn1c(SCC(=O)N2CCCCC2)nc2c(c1=O)SC(C)C2 (stereo not given) | -3% | 5% | -5%
CCS(=O)(=O)N1CCc2cc(C(=O)Nc3ccc(C(=O)OC)cc3)ccc21 | -2% | -18% | /
COc1ccc(OCCCC(=O)OC(C)C(=O)Nc2ccc(NC(C)=O)cc2)cc1 (stereo not given) | / | / | 0%
SMILES | Cruzain inh Det | Cruzain noTriton | NS1 inh
Cc1ccc(C(=O)N/N=C/C=C/c2ccccc2)cc1 | / | / | 0%
O=C(Nc1nnc(COc2ccc(Cl)cc2)s1)c1cccs1 | 3% | 25µM* | -55%
COC(=O)c1ccc(C2C(C(=O)c3ccc(C)o3)=C(O)C(=O)N2c2cc(C)on2)cc1 (stereo not given) | / | / | 12%
O=C1/C(=C/c2cccnc2)Oc2cc(OS(=O)(=O)c3ccccc3)ccc21 | 0% | ? | ?
COc1ccc(OC)c(NC(=S)NN2CCN(C)CC2)c1 | 0% | -13% | 5%
Cc1ccc(-c2noc(-c3ccc(N4CCCCC4)c([N+](=O)[O-])c3)n2)cc1 | -10% | 6% | /
Cc1cccc(NC(=S)NCc2ccccc2)c1C | / | / | -18%
COc1ccc(CCNCc2ccc(OCc3ccccc3)cc2)cc1 | / | / | -55%
Cc1ccc(O)c(NC(=O)c2cc3nc4c(c(C(F)(F)F)n3n2)CCc2ccccc2-4)c1 | -2% | 10µM* | 12%
COc1ccccc1C(=O)NC(=S)/C=C1/N(C)c2ccccc2C1(C)C | 14µM* | 25µM* | 12%
O=C(c1ccc(S(=O)(=O)N2CCCCCC2)cc1)N1CCN(c2ccccn2)CC1 | 1% | -1% | -31%
CC(=O)Nc1ccc(Nc2nc(Cl)nc(Nc3ccc(NC(C)=O)cc3)n2)cc1 | / | / | 1%
CNC(=O)Oc1ccc2c(c1)C1(C)CCN(C)C1N2C (stereo not given) | 1% | 0% | /
CCCCc1oc2ccccc2c1C(=O)c1cc(I)c(OCCN(CC)CC)c(I)c1 | 13µM*! | / | ?
NS(=O)(=O)c1ccc(NC(=O)CN2CCc3ccccc3C2)cc1 | / | / | -13%
COc1cc(OC)cc(N2C(=O)N(Cc3ccc(C(C)(C)C)cc3)c3ccccc3S2(=O)=O)c1 | 1% | 4µM* | /
Cc1cccc(NC(=S)N(Cc2cccs2)Cc2cc3cc(C)ccc3[nH]c2=O)c1 | -6% | ? | -4%
Cc1cc(C(=O)Nc2nnc(C3CCCCC3)s2)no1 | 10% | -6% | -114%
COc1cc(OC)c2c(-c3cccc(-c4cccc(C)c4)c3)cc(=O)oc2c1 | 0% | 10µM* | /
O=C(N/N=C/c1ccccn1)c1[nH]c2ccc([N+](=O)[O-])cc2c1-c1ccccc1 | / | / | 6%
CCOC(=O)c1c(C)[nH]c(C(=O)COC(=O)CCS(=O)(=O)c2ccc(C)cc2)c1C | ? | 1% | 6%
COc1cccc(-n2c(SCC(=O)Nc3ccc(F)cc3F)nc3c([nH]c4ccccc43)c2=O)c1 | -1% | -5% | /
O=C(COc1cc(O)c2c(=O)cc(-c3ccccc3)oc2c1)c1ccc(F)cc1 | -4% | 13µM* | -4%
N#C/C(=C(/O)COC(=O)c1ccccc1O)c1nc2ccccc2s1 | / | / | 6%
COc1ccc(N2CCN(CCCNC(=O)c3cc(Nc4ccc(OC)cc4OC)nc4ccccc34)CC2)cc1 | 0% | -6% | /
SMILES | Cruzain inh Det | Cruzain noTriton | NS1 inh
CCOc1ccc(/C=N/NC(=O)Cc2csc(Nc3cccc(C(F)(F)F)c3)n2)c(OCC)c1 | 4% | ? | 22%
CCCCOc1ccc(C(=O)NCC(=O)OC2CCOC2=O)cc1 (stereo not given) | 20µM* | ? | -5%
Cc1sc2ncnc(Sc3ccccc3C(=O)Nc3ccc(Br)cc3)c2c1C | -4% | 13µM* | ?
O=C(CSc1nc2ccccc2s1)N1c2ccccc2Sc2ccccc21 | 2% | 16µM* | 16%
O=C(O)C1CCCCC1C(=O)Nc1ccc(S(=O)(=O)N2CCCCC2)cc1 (stereo not given) | / | / | 8%
Cn1c(=O)c2ncn(CC(=O)Nc3ccc4c5c(cccc35)CC4)c2n(C)c1=O | 13µM* | 13µM* | -33%
CSc1nsc(/C=C/Nc2cccc(Cl)c2)c1C#N | -6% | 20µM* | 15%
CCn1nc(CC(=O)Nc2nnc(CC(=O)N3CCOCC3)s2)c2ccccc2c1=O | 2% | -1% | -2%
O=S(=O)(NNc1ccc(Cl)nn1)c1ccc(F)cc1 | -2% | -24% | 17%
CCCc1ccc(C2Sc3ccccc3NC3=C2C(=O)c2ccccc23)cc1 (stereo not given) | -3% | 7.9µM* | /

Assay outcomes from PubChem.
